Assay outcomes as filed in PubChem BioAssay.
MsrA inh: inhibits bovine methionine sulfoxide reductase A; actives 0.75% (n = 360,000); inhibition, % at 15.5 µM; purified bovine MsrA, absorbance read-out; in the data active = inhibition above about 4.5%;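 note: 0% = vehicle wells with enzyme and 100% = reference inhibitor wells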
KLK7 zymogen act: activators of human kallikrein-7 zymogen; P49862; purified proKLK7, EDANS-DABCYL substrate fluorescence; 100% is mature enzyme control, 0% vehicle; activation, % at 7 µM; actives 0.9% (n = 370,000); AID 652039;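 active = activation above the mean of all tested compounds plus 3 SD, computed per campaign excluding outliers beyond control limits, cut at about 13% in these data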
Target sequence (P49862 whole entry, looked up): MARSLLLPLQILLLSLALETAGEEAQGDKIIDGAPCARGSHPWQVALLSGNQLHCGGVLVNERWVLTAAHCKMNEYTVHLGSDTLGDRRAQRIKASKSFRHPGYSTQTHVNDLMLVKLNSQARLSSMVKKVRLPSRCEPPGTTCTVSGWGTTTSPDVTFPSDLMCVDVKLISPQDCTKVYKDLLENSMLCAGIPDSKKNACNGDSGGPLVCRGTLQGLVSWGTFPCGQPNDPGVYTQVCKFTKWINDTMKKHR
SMARCA2 activ: SMARCA2 function activation, primary screen; MG213 cells, MMTV-luciferase reporter, dexamethasone, overnight; activation, % at 9.1 µM; actives 1% (n = 370,000); in the data active = activation above about 7.8%;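 note: 0% = vehicle wells and 100% = reference activator wells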
MsrA act: activators of bovine methionine sulfoxide reductase A. AID 602163. actives 0.3% (n = 360,000). purified bovine MsrA, absorbance read-out. activation, % at 10.6 µM; in the data active = activation above about 7.5%;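 note: 0% = vehicle and 100% = reference activator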
KLK7 act conf: confirmation of human kallikrein-7 zymogen activators; shares compounds with KLK7 zymogen act; actives 68% (n = 3,200); purified proKLK7, EDANS-DABCYL substrate fluorescence; scaled: vehicle 0, mature enzyme 100; activation, % at 7 µM;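 active = activation, as change over the incubation, above the mean of all tested compounds plus 3 SD, cut at about 13% in these data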
EDANS interfere: optically interferes with EDANS-DABCYL signal, flagging KLK7 hits | shares compounds with KLK7 zymogen act | EDANS-DABCYL substrate fluorescence interference, no enzyme, 4 h; solvent 0%, active enzyme control 100% | activation, % at 7 µM | actives 80% (n = 3,200);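 active = activation above the all-compound mean plus 3 SD, ignoring values outside control-based bounds, cut at about 4.8% in these data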;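 note: value is the 4 h activation minus the activation read at time zero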
K7 EDANS ctr: counter-screen for kallikrein-7 activators: EDANS-DABCYL interference, dose response. shares compounds with KLK7 zymogen act. EDANS-DABCYL peptide fluorescence interference, no enzyme. EC50, µM. actives 20% (n = 250);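 active = compounds that raise the fluorescence signal in this interference counterscreen, with EC50 at or below 10 µM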;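 note: intact quenched peptide substrate alone read at 355 nm excitation and 520 nm emission; signal is fluorescence gain from T0 to T4 after four hours at room temperature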
The depositor's hits bear a star; i = inactive; x = not tested or not shown. Sampled rows, rich in hits. Any-hit rate of the full collection: about 2.8%.

SMILES	MsrA inh	KLK7 zymogen act	SMARCA2 activ	MsrA act	KLK7 act conf	EDANS interfere	others
Cc1ccc(CSc2nnc(-c3cc(-c4ccc(C)cc4)n[nH]3)n2N)cc1	x	-1	-3	x	x	x
O=C1NC(C2CC3C=CC2C3)Nc2ccccc21 (stereo not given)	0	24*	-1	2	25*	21*	K7 EDANS ctr=>69
CC1(C)Oc2cc3oc(C(=O)O)cc(=O)c3cc2-c2ccccc21	2	100*	1	-9	68*	67*
CN(c1cccnc1)c1ccc(NC(=O)Cc2c[nH]c3ccccc23)cc1-c1ccc(C(C)(C)C)cc1	1	0	-2	x	x	x
CCSc1ccccc1-c1nc(-c2ccncc2)no1	0	0	2	-1	x	x
CCN(CC)C(=O)c1cc2c(=O)n3cccc(C)c3nc2s1	4	20*	5	-4	13*	15*
COC(=O)c1ccc(C(=O)OC)c(NC(=O)Oc2ccccc2)c1	-1	38*	0	-2	75*	75*
Cc1cccc(C(=O)NCC(=O)N(C)Cc2nc3ccccc3c(=O)[nH]2)c1	-1	0	-2	-1	x	x
CC[C@H](C)[C@H](NC(=O)CNC(=O)COc1cc2c(c3oc(=O)cc(C)c13)CCC(C)(C)O2)C(=O)O	3	50*	-2	-3	-1	-18
COC(=O)[C@]12CCCCC=C1N(CCC1=CCCCC1)C(=O)[C@H](CC(=O)NCc1ccccc1)C2	-1	1	-2	3	x	x
COc1ccc(CCn2c(=N)c(C(=O)NCC3CCCO3)cc3c(=O)n4cccc(C)c4nc32)cc1 (stereo not given)	1	0	1	-12	x	x
Cn1c(SCC(=O)Nc2ccc(NC(=O)c3cccs3)cc2)nnc1-c1ccncc1	1	51*	-2	-2	1	0
CCOC(=O)Cc1c(C)c2c(O)cc(O)cc2oc1=O	1	76*	-2	-4	62*	64*
COc1cccc2c(=S)c(CCC(C)=O)c(C)[nH]c12	1	21*	-3	-3	22*	24*
O=C(Nc1ccc2oc(=O)c(C(=O)O)cc2c1)Oc1ccccc1	1	100*	0	-2	187*	181*
C[C@@H]1CN([C@H](C)CO)C(=O)CCCn2nncc2CO[C@H]1CN(C)C(=O)c1ccncc1	0	-1	0	-1	x	x
Cc1c(CC(=O)N2CCN(C(=O)C3COc4ccccc4O3)CC2)c(=O)oc2cc(O)cc(O)c12 (stereo not given)	2	61*	0	-5	68*	67*
Cc1ccc(-c2nc3ncccn3c2NC(=O)C2CC2)cc1	1	17*	1	-1	32*	45*
O=C(Nc1ccccc1)Nc1sccc1-c1nc2ccccc2s1	0	35*	-3	-5	-212	-177
CC(C)(C)NC(=O)/C=C/c1cccs1	2	0	3	-3	x	x
CN(C)CCCNC(=O)C[C@H]1C[C@H](C(=O)N2CCCCC2)[C@@]2(CCc3ccccc3)c3[nH]c4cc(-c5ccco5)ccc4c3CCN2C1=O	-1	46*	-4	0	41*	52*
CCOC(=O)C1(C)CCCCCN1C(=O)c1ccccc1F (stereo not given)	1	1	-2	-5	x	x
CC1(C)OC(=O)C2=C(CC(CCc3ccccc3)OC2c2ccc(Cl)c(Cl)c2)O1 (stereo not given)	-1	0	0	x	x	x
COC(=O)[C@]12C[C@H](CC(=O)N3CCCCC3)C(=O)N(CCc3ccc(OC)c(OC)c3)C1=C[C@H](C(C)(C)C)O[C@@H]2C	x	0	3	x	x	x
COc1ccc(S[C@]2(C(=O)N(C)C)CC(=O)N(c3ccccc3)[C@@H]2c2ccc(OC)cc2)cc1	x	0	-3	x	x	x
SMILES	MsrA inh	KLK7 zymogen act	SMARCA2 activ	MsrA act	KLK7 act conf	EDANS interfere	others
Cc1ccc(C(=O)NC2CCCCN(Cc3cccc(Cl)c3)C2=O)c(C)c1 (stereo not given)	x	0	-1	x	x	x
CCCC(=O)N(Cc1cc2cc(OC)ccc2[nH]c1=O)c1ccc(OC)cc1	2	1	-5	-1	x	x
O=C1c2ccccc2NC(c2cccnc2)N1c1ccccc1F (stereo not given)	0	23*	0	-2	40*	32*
COC(=O)c1nc2ccc(N3CCOCC3)cc2c(C)c1C(=O)OC	1	22*	1	-6	2	25*
Nc1[nH]n(-c2ccccc2)c(=O)c1N=Nc1ccccc1	2	0	2	-4	x	x
CC1(c2ccccn2)Nc2ccccc2-c2nc3ccccc3n21 (stereo not given)	1	56*	4	-2	10	3
O=[N+]([O-])c1ccc2c(c1)[nH]c(=S)n2-c1ccccc1	1	0	2	-13	x	x
OC[C@@H]1CN(Cc2ccc(F)cc2)C[C@H](n2cnc3c(NCc4ccc(F)cc4)ncnc32)O1	-1	1	0	-9	x	x
O=C(Nc1ccc(O)c(C(=O)O)c1)Oc1ccccc1	0	26*	-1	2	30*	28*
COc1cccc(C=Nc2ccccc2C(=O)Nc2nccs2)c1OC	2	25*	2	-6	-65	-49
O=C(CCc1ccccc1)NC(=S)Nc1cccc(C(=O)O)c1	1	-1	6	-4	x	x
CSCCC(NC(C)=O)C(=O)Oc1ccc2c3c(c(=O)oc2c1)CCCC3 (stereo not given)	2	53*	-3	-2	61*	66*
COC(=O)[C@@]12C[C@@H](CC(=O)NCc3ccccc3)C(=O)N(Cc3ccc4c(c3)OCO4)C1=CCC(C)(C)C2	-1	-1	0	x	x	x
CC(=O)c1c(C)nc2nonc2c1N	0	16*	2	-2	33*	38*
C/C(CC(=O)Nc1ccc(C)c(Cl)c1)=N\NC(=O)c1ccco1	2	0	7	-3	x	x
CC(C=CC(O)=C1C(=O)CNC1=O)=C[C@@H](C)C1OC2(C)OC(C(=O)C3O[C@@]32C)C1C (stereo not given in full)	0	0	1	-4	x	x
Cc1ccc(-c2nc3ncccn3c2NC(=O)Nc2ccc(OC(F)(F)F)cc2)cc1	x	-6	-1	x	x	x
CCOc1cccc2cc(-c3nnc(NCc4ccco4)s3)c(=O)oc12	1	-18	1	-2	x	x
